The source of these data is PubChem BioAssay (NCATS).

A short description of assay [1]: qHTS for differential inhibitors of proliferation of Plasmodium falciparum line HB3 (AID 1886).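 Also: parasites grown with compound for 72 h before SYBR Green readout.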 Also: potency is read from the fitted curve at half-maximal effect. The following applies: Potency: Plasmodium falciparum HB3 proliferation inhibition.
The target of assay [2] is Ferritin light chain (Equus caballus) (UniProt P02791). Briefly: qHTS Validation Assay for Identification of Novel General Anesthetics (AID 2323). Also: series mostly up to about 77 µM. The essentials: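 Competitive displacement of the profluorescent anesthetic 1-AMA (50% saturated, PBS) from 10 uM apoferritin, 10 min, room temperature. Activity is normalized 380/535 nm fluorescence; concentration-response fitted with a four-parameter Hill equation.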
Chain of Ferritin light chain (Equus caballus) (P02791 2-175 limits assumed): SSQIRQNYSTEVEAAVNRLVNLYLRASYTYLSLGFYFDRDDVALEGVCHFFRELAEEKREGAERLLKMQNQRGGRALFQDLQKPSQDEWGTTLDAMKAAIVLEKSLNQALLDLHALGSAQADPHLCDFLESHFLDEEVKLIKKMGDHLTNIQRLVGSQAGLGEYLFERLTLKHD
In general terms: In qHTS, concentration-response curves come from the screen itself.

For assay [3], the target named is ATP-dependent DNA helicase Q1 (Homo sapiens) (UniProt P46063). Kind of assay: qHTS Validation Assay for Inhibitors of RecQ-Like Dna Helicase 1 (RECQ1) (AID 2353). In short, it runs like this:
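50 nM RECQ1T1 preincubated 15 min with compound in Tris pH 8.0 buffer with MgCl2, DTT, Tween-20 and 2.5 ug/ml poly(dI-dC); started with 200 nM TAMRA/BHQ-2 forked duplex and 2 mM ATP. Unwinding read as fluorescence (525/598 nm), two reads 2 h apart.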

A short description of assay [4]: High Content Imaging Cell-Based qHTS for Inhibitors of the mTORC1 Signaling Pathway in MEF (Tsc2-/-, p53-/-) Cells (AID 2666). In short, it runs like this: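 Phospho-rpS6 (Ser235/236) immunofluorescence, normalized and scored as % positive cells using rapamycin and DMSO controls, was read in empty-vector Tsc2-/-, p53-/- MEFs after 24 h compound exposure at 37 C; propidium iodide counted cells.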

Assay [5] can be described thus: High Content Imaging Cell-Based qHTS for Inhibitors of the mTORC1 Signaling Pathway in MEF Cells (AID 2667).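 Also: Tsc2-/- p53-/- MEFs stably re-expressing wild-type Tsc2 exposed 24 h; series mostly up to about 38 µM.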 The essentials:
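WT MEFs (Tsc2-/-, p53-/- re-expressing Tsc2), in DMEM + 10% FBS, were treated with compound for 24 h at 37 C. Cells were then fixed and stained for phospho-rpS6 Ser235/236 with propidium iodide as cell count. Values are % positive cells, with thresholds set against rapamycin-treated cells.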

Assay [6] is described as follows: Cytometry Cell-Based qHTS for Inhibitors of the mTORC1 Signaling Pathway in MEF cells (AID 2668).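 Also: Tsc2-/- p53-/- mouse embryonic fibroblasts stably re-expressing wild-type Tsc2; percent cells positive for phospho-rpS6 Ser235/236 relative to propidium iodide stain; series mostly up to about 38 µM.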 In short, it runs like this: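 Phospho-rpS6 (Ser235/236) immunofluorescence over PI signal, scored as % positive cells using thresholds from 7.5 nM rapamycin and DMSO wells, after 24 h compound exposure of WT-Tsc2-rescued Tsc2-/-, p53-/- MEFs. PI cell count recorded for viability.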

The target in assay [7] is Ubiquitin carboxyl-terminal hydrolase 2 (Homo sapiens) (UniProt O75604). Kind of assay: qHTS Validation Assay for Inhibitors of Ubiquitin-specific Protease USP2a Using CHOP2 as the Reporter (AID 463106). In short, it runs like this:
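USP2 core (10 nM final) was preincubated with compound 30 min at RT in pH 8.0 Tris/CaCl2/beta-ME/CHAPS buffer. Ub-CHOP2 and reporter substrate (25 nM final each) were then added, with fluorescence (Ex 485/Em 531) read after 60 min. Data were normalized to NEM full inhibition and fitted to concentration-response curves.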

Assay [8] has as its target DNA polymerase III PolC-type (Bacillus subtilis (strain 168)) (UniProt P13267). Briefly: qHTS Validation Assay for the Inhibitors of DNA Replication in Gram-Positive Bacteria (AID 485295). Also: potency is read from the fitted curve at half-maximal effect. In short, it runs like this: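 Double-stranded DNA product detected by PicoGreen fluorescence after EDTA quench. Compound incubated with B. subtilis holoenzyme (PolC, beta subunit, SSB, primase) before substrate addition; primed replication of M13Gori with dNTPs and NTPs at room temperature; DMSO defines 0% inhibition.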

Assay [9] addresses Beta-2 adrenergic receptor (Homo sapiens) (UniProt P07550). Kind of assay: qHTS validation assay of beta-arrestin-biased ligands of beta2-adrenergic receptor (AID 485366). In short, it runs like this:
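Arrestin-recruitment (Tango) reporter: ligand-bound beta2-AR recruits beta-arrestin, releasing tTA, which upregulates luciferase. Titrations of up to 46 microM incubated 18 hr at 37 degrees C before luminescent readout.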

Assay [10] concerns the target Thioredoxin reductase 1, cytoplasmic (Rattus norvegicus) (UniProt O89049). Briefly: qHTS Assay for Substrates of Mammalian Selenoprotein Thioredoxin Reductase 1 (TrxR1) (AID 488772).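 Also: NADPH fluorescence in the first read after selenite addition and not the 8 min delta; series mostly up to about 57 µM; a drop in NADPH fluorescence below the no-compound background marks a TrxR1 substrate.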 In short, it runs like this:
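Quantitative HTS in Tris-HCl buffer at pH 7.5 with EDTA and Tween-20, using rat TrxR1, 400 uM NADPH and 400 uM selenite (final). A fall in initial NADPH fluorescence relative to background marked substrate behaviour.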

Assay [11] concerns the target RecQ-like DNA helicase BLM (Homo sapiens) (UniProt P54132). Kind of assay: qHTS Validation Assay for Inhibitors of Bloom's syndrome helicase (BLM) (AID 2364). The essentials: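 50 nM BLM preincubated 15 min at room temperature with compound in pH 8.0 Tris buffer containing 2.5 ug/ml poly(dI-dC); started with 200 nM TAMRA/BHQ-2 forked duplex and 2 mM ATP (final). Unwinding read as TAMRA fluorescence increase, two reads 2 h apart.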

A short description of assay [12]: Cytometric Cell-Based qHTS for Inhibitors of the mTORC1 Signaling Pathway in MEF (Tsc2-/-, p53-/-) Cells (AID 2660).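 Also: percent of cells above a phospho-rpS6 to PI ratio cutoff in each well; series mostly up to about 38 µM.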 In short, it runs like this: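 Immunofluorescence qHTS of rpS6 Ser235/236 phosphorylation: MEFs (Tsc2-/-, p53-/-) treated 24 h, 37 C, in DMEM + 10% FBS. Alexa-488 signal normalized to PI count, referenced to rapamycin (7.5 nM) and DMSO; PI cell number recorded for viability.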

Assay [13] is described as follows: Validation screen for small molecules that induce DNA re-replication in MCF 10A normal breast cells (AID 463097). Also: nearly all actives have a fitted effect of over 60% in size. The essentials:
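Read-out is Hoechst total nuclear intensity by fluorescence scanning imager, flagging increased high-DNA-content nuclei. Compounds were incubated with MCF 10A cells for 48 hr (37 C, 5% CO2) before 40 min staining.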

For assay [14], the target named is Tumor susceptibility gene 101 protein (Homo sapiens) (UniProt Q99816). Briefly: qHTS Validation Assay for Iinhibitors of HIV-1 Budding by Blocking the Interaction of PTAP/TSG101 (AID 485342; calls by dose curve). The essentials: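 Fluorescence polarization of 50 nM FITC-PTAP peptide bound to 10 uM Tsg101 binding domain was read after 20 min room-temperature incubation with compounds, in 10 mM HEPES pH 7.5, 0.15 M NaCl, 0.01% Tween 20.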
Chain of Tumor susceptibility gene 101 protein (Homo sapiens) (Q99816 whole entry, looked up, the tested form may be a part): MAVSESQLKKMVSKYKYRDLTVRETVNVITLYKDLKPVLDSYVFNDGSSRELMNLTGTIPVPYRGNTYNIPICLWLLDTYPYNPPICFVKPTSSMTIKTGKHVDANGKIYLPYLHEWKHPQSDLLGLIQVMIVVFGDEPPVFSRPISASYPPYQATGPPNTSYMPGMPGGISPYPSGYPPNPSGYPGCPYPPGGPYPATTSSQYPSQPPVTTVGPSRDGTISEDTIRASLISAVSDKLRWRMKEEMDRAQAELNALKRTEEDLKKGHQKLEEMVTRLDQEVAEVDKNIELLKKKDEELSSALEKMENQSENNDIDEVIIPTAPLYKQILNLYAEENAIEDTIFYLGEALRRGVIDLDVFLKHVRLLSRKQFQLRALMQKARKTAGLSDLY

A short description of assay [15]: qHTS Validation Assay to Find Inhibitors of Chronic Active B-Cell Receptor Signaling (AID 485345; active = well fitted curve in the direction sought with a large enough effect in the main read-out, with a control signal flat, not every such curve was filed as active). The essentials:
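TMD8 ABC-DLBCL cells stably carrying doxycycline-inducible IkappaBalpha–green luciferase fusion plus unfused red luciferase; compounds 46 uM to 3 nM, 4 h at 37C with doxycycline. Corrected green/red luminescence ratio normalized to 10 uM MG-132 and basal cell wells; curves fitted.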

A short description of assay [16]: Quantitative high throughput screen for delayed death inhibitors of the malarial parasite plastid, 96 hour incubation (AID 488745).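 Also: luciferase-expressing P. falciparum in erythrocytes at 2% hematocrit and 0.1% parasitemia; series mostly up to about 29 µM; nearly all actives have a fitted effect of over 70% in size.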 In short, it runs like this: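 Growth of reporter-bearing P. falciparum in red cells is measured after 96 h with compound, covering two erythrocytic cycles. Luminescence from the integrated luciferase serves as the growth signal.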

Assay [17] is described as follows: Quantitative high throughput screen for delayed death inhibitors of the malarial parasite plastid, 48 hour incubation (AID 488752). Also: nearly all actives have a fitted effect of over 65% in size. The essentials: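 One parasite generation (48 h, 37 C, 5% CO2) of luciferase-reporter P. falciparum in erythrocytes is run with test compound; decreased luminescence indicates inhibited growth.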
Assay [18] has as its target ATP-dependent 6-phosphofructokinase (Trypanosoma brucei brucei) (UniProt O15648). Briefly: qHTS Validation Assay to Find Inhibitors of T. brucei phosphofructokinase (AID 485368). The following applies: outcome: dose series up to 57.5 µM. In short, it runs like this:
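Steps: substrate mix (0.5 mM F6P, 0.1 mM ATP, MgCl2, TEA pH 8.0); compound; 1.25 nM T. brucei PFK; 45 min RT; ATP depletion 10 min; ADP-to-ATP detection 10 min; luminescence read; curve fitting and classification.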

Results filed as inconclusive are left out. Calls of active or inactive are those of the source. Unless noted, calls follow the shape of the dose curve; as a rule, active = well fitted curve in the direction sought with a large enough effect; inconclusive = small, poorly fitted or top-dose-only effect, or another doubt; inactive = no such curve, though single readings can be large; an effect the other way counts as inactive or inconclusive.

Chain of ATP-dependent DNA helicase Q1 (Homo sapiens) (P46063 whole entry, looked up): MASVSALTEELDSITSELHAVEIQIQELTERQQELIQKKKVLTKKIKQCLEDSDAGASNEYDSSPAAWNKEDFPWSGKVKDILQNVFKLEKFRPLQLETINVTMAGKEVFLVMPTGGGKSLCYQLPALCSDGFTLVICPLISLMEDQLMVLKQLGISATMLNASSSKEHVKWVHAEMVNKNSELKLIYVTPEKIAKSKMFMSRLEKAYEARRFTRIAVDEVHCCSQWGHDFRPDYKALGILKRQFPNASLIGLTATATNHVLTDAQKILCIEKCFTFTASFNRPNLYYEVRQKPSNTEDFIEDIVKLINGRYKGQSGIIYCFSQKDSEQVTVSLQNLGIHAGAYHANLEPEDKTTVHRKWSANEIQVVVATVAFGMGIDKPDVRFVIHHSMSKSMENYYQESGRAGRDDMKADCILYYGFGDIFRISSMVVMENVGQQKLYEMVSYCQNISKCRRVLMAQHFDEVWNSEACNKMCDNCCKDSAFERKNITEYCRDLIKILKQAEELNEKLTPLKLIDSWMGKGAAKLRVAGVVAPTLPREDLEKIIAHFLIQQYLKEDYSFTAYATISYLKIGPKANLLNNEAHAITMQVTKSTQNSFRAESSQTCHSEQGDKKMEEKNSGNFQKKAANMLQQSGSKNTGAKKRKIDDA
Chain of ATP-dependent 6-phosphofructokinase (Trypanosoma brucei brucei) (O15648 whole entry, looked up): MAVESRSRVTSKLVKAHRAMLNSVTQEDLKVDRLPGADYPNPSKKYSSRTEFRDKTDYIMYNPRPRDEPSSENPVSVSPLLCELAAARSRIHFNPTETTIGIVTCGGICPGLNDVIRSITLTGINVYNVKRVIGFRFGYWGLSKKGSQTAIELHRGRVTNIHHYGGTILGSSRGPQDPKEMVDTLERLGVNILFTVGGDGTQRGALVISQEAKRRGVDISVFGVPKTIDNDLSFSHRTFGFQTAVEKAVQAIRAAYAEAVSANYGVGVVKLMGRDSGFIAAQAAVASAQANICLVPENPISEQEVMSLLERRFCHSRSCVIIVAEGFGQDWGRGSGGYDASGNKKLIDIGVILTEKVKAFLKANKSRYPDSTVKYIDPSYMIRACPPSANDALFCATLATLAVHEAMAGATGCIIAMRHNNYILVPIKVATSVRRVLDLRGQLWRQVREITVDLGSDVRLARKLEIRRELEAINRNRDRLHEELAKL
Chain of DNA polymerase III PolC-type (Bacillus subtilis (strain 168)) (P13267 whole entry, looked up): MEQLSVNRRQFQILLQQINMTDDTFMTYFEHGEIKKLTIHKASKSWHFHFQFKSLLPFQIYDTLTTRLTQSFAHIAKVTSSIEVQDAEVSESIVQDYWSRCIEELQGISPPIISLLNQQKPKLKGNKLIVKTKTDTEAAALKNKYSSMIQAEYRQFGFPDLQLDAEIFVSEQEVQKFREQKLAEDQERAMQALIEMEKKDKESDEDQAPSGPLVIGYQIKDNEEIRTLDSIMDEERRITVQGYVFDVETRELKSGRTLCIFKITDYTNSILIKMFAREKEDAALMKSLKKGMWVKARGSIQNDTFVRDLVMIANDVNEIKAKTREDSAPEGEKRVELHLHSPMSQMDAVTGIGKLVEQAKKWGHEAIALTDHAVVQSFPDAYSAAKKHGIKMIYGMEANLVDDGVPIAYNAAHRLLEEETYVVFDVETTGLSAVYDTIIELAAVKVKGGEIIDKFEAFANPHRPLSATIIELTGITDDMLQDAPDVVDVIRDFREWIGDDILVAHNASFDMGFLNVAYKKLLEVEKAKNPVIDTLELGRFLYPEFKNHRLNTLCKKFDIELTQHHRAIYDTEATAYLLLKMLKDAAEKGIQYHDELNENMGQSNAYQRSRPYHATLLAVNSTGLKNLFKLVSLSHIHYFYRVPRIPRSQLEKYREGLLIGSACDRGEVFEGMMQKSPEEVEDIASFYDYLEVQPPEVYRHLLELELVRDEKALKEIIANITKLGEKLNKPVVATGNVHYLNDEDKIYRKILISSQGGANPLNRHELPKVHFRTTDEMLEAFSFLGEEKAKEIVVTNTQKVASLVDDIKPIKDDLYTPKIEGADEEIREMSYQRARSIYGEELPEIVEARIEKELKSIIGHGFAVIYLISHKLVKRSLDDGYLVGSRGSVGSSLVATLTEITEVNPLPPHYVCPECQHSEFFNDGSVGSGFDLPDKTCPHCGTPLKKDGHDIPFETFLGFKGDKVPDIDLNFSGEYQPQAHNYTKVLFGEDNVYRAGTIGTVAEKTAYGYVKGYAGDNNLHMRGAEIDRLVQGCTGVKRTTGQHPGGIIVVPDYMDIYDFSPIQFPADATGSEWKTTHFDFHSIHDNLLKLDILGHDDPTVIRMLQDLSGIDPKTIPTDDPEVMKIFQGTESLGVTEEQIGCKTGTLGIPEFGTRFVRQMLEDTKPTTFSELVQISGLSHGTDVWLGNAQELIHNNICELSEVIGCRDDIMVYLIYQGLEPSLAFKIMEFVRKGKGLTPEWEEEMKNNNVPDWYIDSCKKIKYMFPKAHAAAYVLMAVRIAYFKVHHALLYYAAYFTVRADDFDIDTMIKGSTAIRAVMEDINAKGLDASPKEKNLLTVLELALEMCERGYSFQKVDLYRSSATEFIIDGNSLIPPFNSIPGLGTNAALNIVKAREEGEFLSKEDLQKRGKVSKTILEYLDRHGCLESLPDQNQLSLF
Chain of Ubiquitin carboxyl-terminal hydrolase 2 (Homo sapiens) (O75604 whole entry, looked up): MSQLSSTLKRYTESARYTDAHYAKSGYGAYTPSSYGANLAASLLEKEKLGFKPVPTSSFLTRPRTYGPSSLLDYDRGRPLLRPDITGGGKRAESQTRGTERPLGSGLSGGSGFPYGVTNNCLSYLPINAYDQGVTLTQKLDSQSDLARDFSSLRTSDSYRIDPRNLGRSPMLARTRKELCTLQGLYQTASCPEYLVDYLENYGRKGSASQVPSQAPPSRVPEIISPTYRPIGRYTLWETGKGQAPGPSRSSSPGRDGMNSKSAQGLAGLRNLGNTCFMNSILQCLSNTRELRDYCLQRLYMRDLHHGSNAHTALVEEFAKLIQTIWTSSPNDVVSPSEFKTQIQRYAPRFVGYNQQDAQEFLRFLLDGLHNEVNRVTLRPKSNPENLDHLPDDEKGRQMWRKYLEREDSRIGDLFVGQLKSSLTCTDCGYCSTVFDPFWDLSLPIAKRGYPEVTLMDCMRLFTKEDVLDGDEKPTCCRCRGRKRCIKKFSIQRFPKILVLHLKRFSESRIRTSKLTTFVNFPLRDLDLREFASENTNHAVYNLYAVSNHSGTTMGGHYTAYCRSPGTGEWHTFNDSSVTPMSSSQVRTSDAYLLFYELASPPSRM
Chain of Beta-2 adrenergic receptor (Homo sapiens) (P07550 whole entry, looked up): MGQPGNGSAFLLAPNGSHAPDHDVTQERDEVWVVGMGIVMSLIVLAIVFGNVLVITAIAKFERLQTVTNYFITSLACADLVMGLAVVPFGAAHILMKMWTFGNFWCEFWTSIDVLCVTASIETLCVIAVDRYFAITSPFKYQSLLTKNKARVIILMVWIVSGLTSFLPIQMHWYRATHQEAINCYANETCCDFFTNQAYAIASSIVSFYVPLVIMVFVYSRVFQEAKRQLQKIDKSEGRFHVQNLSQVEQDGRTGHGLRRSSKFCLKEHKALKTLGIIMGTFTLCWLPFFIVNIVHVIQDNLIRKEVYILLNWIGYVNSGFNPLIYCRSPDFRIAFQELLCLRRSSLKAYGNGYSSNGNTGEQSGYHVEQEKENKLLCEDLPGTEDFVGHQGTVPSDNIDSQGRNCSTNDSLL
Chain of Thioredoxin reductase 1, cytoplasmic (Rattus norvegicus) (O89049 whole entry, looked up): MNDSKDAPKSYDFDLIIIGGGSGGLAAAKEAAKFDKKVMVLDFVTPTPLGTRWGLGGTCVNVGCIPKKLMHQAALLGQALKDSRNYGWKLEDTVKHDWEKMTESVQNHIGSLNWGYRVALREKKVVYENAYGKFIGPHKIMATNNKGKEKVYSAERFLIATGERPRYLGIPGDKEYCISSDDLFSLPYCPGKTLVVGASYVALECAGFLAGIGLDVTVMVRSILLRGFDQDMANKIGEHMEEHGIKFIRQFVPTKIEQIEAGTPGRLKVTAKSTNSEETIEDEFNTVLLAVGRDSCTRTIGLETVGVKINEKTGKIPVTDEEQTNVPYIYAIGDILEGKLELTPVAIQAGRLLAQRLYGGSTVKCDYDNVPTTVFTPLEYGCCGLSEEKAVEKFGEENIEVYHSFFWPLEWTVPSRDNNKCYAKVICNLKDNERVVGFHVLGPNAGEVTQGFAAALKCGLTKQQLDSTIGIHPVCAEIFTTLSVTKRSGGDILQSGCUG

In the case of `C[n+]1cc2c3c(ccc2c2ccc4cc5c(cc4c21)OCO5)OCO3`, the Potency in assay [1] is 3.16 µM (active); in assay [8], 8.44 µM (active). Further, the call in assay [2], in assay [7], in assay [9] and in assay [10] was inactive. For the same compound, the Potency result in assay [3], in assay [4], in [5] and in [6] was “inactive” in each case.
Consider `CC(C)COCC(CN(Cc1ccccc1)c1ccccc1)N1CCCC1` (stereo not drawn), for which the Potency entry in assay [1], in [11], in [4], in assay [5], in [6] and in [13] was “inactive” each time. For the same compound, the Potency result in assay [8], in assay [15], in [16] and in assay [17] was “inactive” each time. Besides, the compound was classed as inactive in assay [2], in [12], in assay [7], in [14], in assay [9] and in assay [10].
With `OC(CCN1CCCCC1)(c1ccccc1)C1CCCCC1` (stereo not drawn), in assay [1], the Potency is 11.2 µM (active). Also, the outcome in assay [2], in assay [12], in [7], in assay [14], in assay [9] and in assay [10] was inactive. The Potency entry in [3], in assay [4], in assay [5], in assay [6], in assay [13] and in assay [8] was “inactive” each time.
`C[N+](C)(C)CCOC(N)=O`: the Potency entry in assay [1], in assay [3], in [4], in [5], in [6] and in [13] was “inactive” throughout. Moreover, the Potency entry in assay [8], in [15], in assay [16] and in assay [17] was “inactive” throughout. Further, the outcome in [2], in assay [12], in [7], in assay [14], in assay [9] and in [10] was inactive.
Consider `CN(C)CCCN1c2ccccc2Sc2ccc(C(F)(F)F)cc21`, for which, in [1], the Potency was 10 µM (active). The outcome in assay [2], in assay [12], in assay [7], in [14], in [9] and in assay [10] was inactive. The Potency result in assay [3], in assay [4], in assay [8] and in assay [15] was “inactive” throughout.
In the case of `CCc1c(C)[nH]c2c1C(=O)C(CN1CCOCC1)CC2` (stereo not drawn), the Potency result in assay [1], in assay [3], in assay [4], in assay [5], in [6] and in [13] was “inactive” in each case. In addition, the Potency result in assay [8], in assay [15], in assay [16] and in assay [17] was “inactive” each time. Further, the compound was classed as inactive in assay [2], in assay [12], in [7], in assay [14], in assay [9] and in assay [18]. Moreover, the call in assay [10] was inactive.
For `CC[N+](C)(C)c1cccc(O)c1`, the Potency result in [1], in [3], in [4], in assay [5], in [6] and in assay [13] was “inactive” throughout. Moreover, the Potency result in assay [8], in assay [15] and in assay [17] was “inactive” throughout. For the same compound, the outcome in assay [2], in [12], in assay [7], in assay [14], in [9] and in [18] was inactive. Besides, the call in [10] was inactive.
Take `Cc1ccc(=O)n(-c2ccccc2)c1`: the Potency result in assay [1], in assay [3], in assay [4], in assay [5], in assay [6] and in assay [13] was “inactive” in each case. Also, the Potency entry in [8], in [15], in assay [16] and in assay [17] was “inactive” throughout. Further, the compound was called inactive in assay [2], in [12], in assay [7], in assay [14], in [9] and in assay [18]. In assay [10], the result was inactive.
For `O=C(O)CN(CCOCCOCCN(CC(=O)O)CC(=O)O)CC(=O)O`, the Potency entry in assay [1], in [3], in assay [4], in [5], in assay [6] and in assay [13] was “inactive” each time. In addition, the Potency entry in assay [8], in [15], in assay [16] and in [17] was “inactive” in each case. Moreover, the result in assay [2], in [12], in assay [7], in assay [14], in assay [9] and in assay [18] was inactive. Also, the call in assay [10] was inactive.
